# Source: PubChem BioAssay AID1626 (SRMLSC, 2009)
# Among all 220,000 compounds or so, about 2,000 (0.91%) were called active. Not shown: some 2% with an inconclusive outcome. A selection follows. Entries with a potency or affinity are not part of this list. Unmarked numbers belong to inactive results. Rule as the data show it: inconclusive = inhibition above about 80% without an active follow-up result; inactive = below that; test concentration not stated here.
# Assay: M. tuberculosis H37Rv growth inhibitors, H37Rv strain (AID 1626);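 also: bacteria incubated seven days before Alamar blue readout; 0% = bacteria only wells and 100% = bacteria with antibiotic wells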
# Details: active compounds read high, concentration not given here
row,Compound,inhibition
1,Cc1ccc(-n2c(O)c(C=NCCN3CCOCC3)c(=O)[nH]c2=O)cc1,2.96%
2,CCCc1nnc(NC(=O)Nc2ccc(OC)cc2)s1,-1.18%
3,COc1ccc(S(=O)(=O)N2CCOCC2)cc1Cl,5.97%
4,Cc1ccc(N2C(=O)NC(=O)/C(=C/c3cnn(-c4ccc(C)cc4)c3)C2=O)cc1,79.9%
5,CCCN1C(=O)c2cc(C(=O)Nc3ccc(OC)c(OC)c3)ccc2C1Nc1ccc(OC)c(OC)c1 (stereo unspecified),4.17%
6,CCn1cc(C(=O)N2CCCCC2)c2ccccc21,-0.75%
7,Cn1c(=O)oc2cc(S(=O)(=O)N3CCC4(CC3)OCCO4)ccc21,-6.19%
8,O=C(CSc1nnc(-c2ccncc2)n1Cc1ccco1)OC1CCCCC1,0.38%
9,CCC(C)(C)n1nnnc1C(c1ccncc1)N1CCN(c2cccc(OC)c2)CC1 (stereo unspecified),-11.7%
10,Cc1nc(SCC(=O)NCc2ccco2)c2c3c(sc2n1)CCCC3,-8.98%
11,Cc1cc(NC(=O)CSc2nc(C3CC3)nc3sc4c(c23)CCC(C)C4)no1 (stereo unspecified),-2.86%
12,Cc1cc(NC(=O)CSc2nc(C(C)C)nc3c2c(=O)n(C)c(=O)n3C)no1,-4.22%
13,Cc1cc(NC(=O)CSc2nc(C(C)C)nc3sc(C)c(C)c23)no1,-4.44%
14,COc1ccccc1/C=C/C(=O)NCC(=O)N/N=C/c1ccccc1[N+](=O)[O-],-1.7%
15,CN(C)S(=O)(=O)c1ccc(C(=O)OCC(=O)Nc2sc3c(c2C#N)CCCCC3)cc1,-0.67%
16,CC(C)(C)c1ccc(-c2noc(-c3ccc4c(c3)CCO4)n2)cc1,10.1%
17,Nc1c(N(CCO)C(=O)COc2ccc(Cl)cc2)c(=O)[nH]c(=O)n1Cc1ccccc1,-6.77%
18,Cc1ccc(Nc2nc(N)c([N+](=O)[O-])c(N3CCC(C)CC3)n2)cc1C,10.8%
19,O=c1cc(NCc2ccccc2)nc2ccccn12,4.08%
20,COc1cccc(NC(=O)CSc2ccccn2)c1,-1.36%
21,CC(=O)Nc1ccc(NC(=O)CSc2ccccn2)cc1,7.17%

row,Compound,inhibition
1,O=C(CSc1ccccn1)Nc1ccc2c(c1)C(=O)c1ccccc1C2=O,2.78%
2,COc1ccc(NC(=O)CSc2ccccn2)cc1OC,-4.19%
3,Cn1ccnc1SCC(=O)Nc1ccc2ccccc2c1,11.1%
4,COc1ccc(NC(=O)CSc2ccccn2)cc1,7.31%
5,O=C(CSc1ccccn1)Nc1ccc(NC(=O)CSc2ccccn2)cc1,-2.88%
6,O=C(CSc1ccccc1)Nc1ccncc1,0.82%
7,O=C(NCc1ccccn1)/C(=N/O)c1ccccc1,1.57%
8,COc1ccc(N2C(=O)NC(NC(=O)c3cccnc3)(C(F)(F)F)C2=O)cc1 (stereo unspecified),-4.91%
9,Cc1nccc(-c2cc(-c3ccc(Cl)cc3Cl)no2)n1,0.59%
10,Cc1onc(-c2ccccc2)c1C(=O)NNC(=S)NC(=O)/C=C/c1cccs1,5.26%
11,O=C(N/N=C/c1cc([N+](=O)[O-])ccc1O)C1CC1,9.15%
12,Cc1nn(-c2ccc(F)cc2)c2sc(C(=O)OC3CCOC3=O)cc12 (stereo unspecified),-1.05%
13,Cc1ccc(S(=O)(=O)Nc2ccc3c(c2)nc(C)n3C)cc1,2.7%
14,O=C1/C(=C/c2cccs2)COc2ccccc21,4.75%
15,COc1cc(/C=C2/CC/C(=C/c3ccc(O)c(OC)c3)C2=O)ccc1O,-0.8%
16,CNc1ccc(/C=C2\COc3ccccc3C2=O)cc1[N+](=O)[O-],10.8%
17,COc1ccc(/C=C2/CCc3ccccc3C2=O)cc1OC,5.56%
18,COc1ccc(/C=C2\Cc3ccccc3C2=O)cc1OC,4.06%
19,COc1cc(/C=C2\COC/C(=C\c3cc(OC)c(OC)c(OC)c3)C2=O)cc(OC)c1OC,21.1%
20,CCC(C)NC(=O)CSc1nc2ccccc2c(=O)n1CCCC(=O)NCC1CCCO1 (stereo unspecified),-0.9%
21,Cc1nn(Cc2ccccc2)c(Cl)c1C(=O)OCC#N,2.96%

row,Compound,inhibition
1,Cc1cccc(NC(=O)CSc2ccc(C(N)=O)cc2[N+](=O)[O-])c1C,-7.31%
2,O=C(O)CCC(=O)Nc1ccccc1C(=O)NCc1ccco1,-1.28%
3,Cc1ccc(NC(=S)N/N=C2/CCCCc3ccccc32)cc1,-0.29%
4,COc1ccc2nc(NC(=O)CSc3nnc(-c4ccoc4C)n3C)sc2c1,0.74%
5,COCCOC(=O)c1c(NC(=O)CN2CCc3ccccc32)sc(C(N)=O)c1C,6.77%
6,CCn1cc(C(=O)O)c(=O)c2cnc(N3CCN(C(=S)Nc4ccccc4C(F)(F)F)CC3)nc21,-8%
7,O=C(O)C(Cc1c[nH]c2ccccc12)N1Cc2ccccc2C1=O (stereo unspecified),-8.14%
8,CC(C)CNC(=O)NC1C(NC(=O)NCC(C)C)N(C)C(=O)N1C (stereo unspecified),-2.11%
9,O=C(Nc1ccc(N2CCOCC2)cc1)c1cc2c(s1)CCCC2,-7.27%
10,COc1ccc2nc(N=Nc3c(O)ccc4ccccc34)sc2c1,13.7%
11,COc1ccc2nc(/N=C\N(C)C)sc2c1,5.98%
12,CC(C)(C)C(=O)NNC(=O)c1cc2sccc2s1,13.2%
13,CCCS/C(N)=N/N=C/c1ccccc1O,4.15%
14,CCOc1ccccc1C(=O)N1CCN(C(c2ccccc2)c2ccccc2)CC1,0.97%
15,CC(=O)c1ccccc1OCC(O)CN1CCN(CCN2C(=O)c3cccc4cccc(c34)C2=O)CC1 (stereo unspecified),39.8%
16,CC1=CC(=O)N(c2ccc(C)cc2)C1c1ccc(Cl)cc1 (stereo unspecified),11.2%
17,Cc1ccc2c(c1)c1c(n2CC(O)CNC2CCCC2)CCCC1 (stereo unspecified),27.5%
18,Cc1ccc2c(c1)c1c(n2CC(O)CNC(C)(C)C)CCCC1 (stereo unspecified),3.21%
19,COc1ccc(OC)c(NC(=O)CCc2c[nH]c3ccccc23)c1,11.6%
